Results on 5 compounds are retold here after PubChem BioAssay.

Test [1] has as its system Plasmodium falciparum Sir2 (PF13_0152, Sir2A). Description: Plasmodium falciparum Sir2A binding compounds – biochemical, small-molecule microarray, 635 nm fluorescence, primary screen (AID 1098).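 Also: score merges spot fluorescence intensity with its signal-to-noise ratio.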 The note with it: fluorescence 635 nm, higher = more signal.
The nature of test [2]: probe aDKK1 binding to arrayed compounds – biochemical, biotinylated probe, 635/667 nm fluorescence, primary screen (AID 1099).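 Also: score merges 667nm spot fluorescence with signal to noise across triplicate slides.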 The note with it: small-molecule microarray, higher = more signal.
A short description of test [3]: probe aCHRDL2 binding to arrayed compounds – biochemical, biotinylated probe, 635/667 nm fluorescence, primary screen (AID 1100). The note with it: small-molecule microarray, higher = more signal.
Test [4] is described as follows: change in splice reporter luminescence, either direction, cell-based, HEK293, spliceosome inhibition project, primary screen (AID 1101).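 Also: HEK293 cells carrying a splicing-competent luciferase reporter gene; test concentration not given here.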 The note with it: HEK293 splicing luciferase reporter, 24 h, higher = more signal, called active from +8 up or from −8 down.
Test [5] deals with Fibroblast growth factor 10 (Homo sapiens) (UniProt O15520). In words: compounds binding fibroblast growth factor 10 – biochemical, small-molecule microarray, 635 nm fluorescence, primary screen (AID 1102). The note with it: FGF10 binding, fluorescence 635 nm, higher = more signal.
Sequence of Fibroblast growth factor 10 (Homo sapiens) (O15520 whole entry, looked up): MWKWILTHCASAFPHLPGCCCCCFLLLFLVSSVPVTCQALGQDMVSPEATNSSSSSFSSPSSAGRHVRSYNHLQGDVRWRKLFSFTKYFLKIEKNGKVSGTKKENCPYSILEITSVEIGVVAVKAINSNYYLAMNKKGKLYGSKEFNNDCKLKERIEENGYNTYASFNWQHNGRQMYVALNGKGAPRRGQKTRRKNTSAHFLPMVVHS
For test [6], the system named is glycogen synthase kinase-3 (GSK3A per assay name; protocol says GSK3B). In words: compounds binding glycogen synthase kinase-3 – biochemical, small-molecule microarray, 635 nm fluorescence, GSK3A, primary screen (AID 1103). Also: the record names both GSK3A and GSK3B. The note with it: fluorescence 635 nm, higher = more signal.
In test [7] the target is Epidermal growth factor receptor (Homo sapiens) (UniProt P00533). Description: compounds binding epidermal growth factor receptor – biochemical, small-molecule microarray, 635 nm fluorescence, primary screen (AID 1104).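 Also: score merges 667 nm emission intensity with spot signal to noise over triplicate slides.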 The note with it: EGFR binding, higher = more signal.
Sequence of Epidermal growth factor receptor (Homo sapiens) (P00533 whole entry, looked up): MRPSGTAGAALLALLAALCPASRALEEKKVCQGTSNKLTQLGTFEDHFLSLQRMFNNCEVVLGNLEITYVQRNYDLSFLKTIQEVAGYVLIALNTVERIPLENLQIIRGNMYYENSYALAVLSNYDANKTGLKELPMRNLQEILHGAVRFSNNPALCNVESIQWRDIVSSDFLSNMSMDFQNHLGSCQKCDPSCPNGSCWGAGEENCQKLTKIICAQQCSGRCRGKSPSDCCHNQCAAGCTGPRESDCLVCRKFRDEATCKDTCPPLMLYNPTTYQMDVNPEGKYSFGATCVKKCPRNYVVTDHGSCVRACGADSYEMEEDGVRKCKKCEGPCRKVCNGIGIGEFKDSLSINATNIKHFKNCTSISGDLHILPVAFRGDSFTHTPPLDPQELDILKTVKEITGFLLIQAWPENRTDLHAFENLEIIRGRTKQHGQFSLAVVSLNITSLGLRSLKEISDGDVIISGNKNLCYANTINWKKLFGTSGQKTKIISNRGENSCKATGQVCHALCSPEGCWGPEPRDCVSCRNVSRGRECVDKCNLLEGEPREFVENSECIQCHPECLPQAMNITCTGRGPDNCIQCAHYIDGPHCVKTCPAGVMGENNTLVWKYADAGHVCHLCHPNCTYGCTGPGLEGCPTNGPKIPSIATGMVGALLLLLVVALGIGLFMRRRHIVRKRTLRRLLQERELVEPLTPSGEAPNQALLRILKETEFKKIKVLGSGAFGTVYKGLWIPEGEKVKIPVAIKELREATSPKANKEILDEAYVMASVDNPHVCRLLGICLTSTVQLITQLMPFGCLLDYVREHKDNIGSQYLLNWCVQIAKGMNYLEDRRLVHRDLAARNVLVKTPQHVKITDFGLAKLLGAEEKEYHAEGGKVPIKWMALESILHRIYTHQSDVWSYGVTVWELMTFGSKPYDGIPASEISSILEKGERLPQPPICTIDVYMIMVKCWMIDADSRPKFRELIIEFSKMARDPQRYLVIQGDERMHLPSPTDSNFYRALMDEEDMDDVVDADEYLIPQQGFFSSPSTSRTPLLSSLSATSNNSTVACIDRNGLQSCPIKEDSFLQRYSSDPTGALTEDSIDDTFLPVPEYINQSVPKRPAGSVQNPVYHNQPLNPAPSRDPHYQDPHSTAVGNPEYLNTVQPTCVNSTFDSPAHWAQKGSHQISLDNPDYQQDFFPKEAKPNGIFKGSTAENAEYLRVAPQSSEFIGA
The target of test [8] is Follistatin-related protein 3 (Homo sapiens) (UniProt O95633). In words: compounds binding follistatin-related protein 3 – biochemical, small-molecule microarray, 635 nm fluorescence, primary screen (AID 1105).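 Also: score merges emission near 667 nm and signal to noise per printed spot across three slides.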 The note with it: FSTL3 binding, higher = more signal.
Sequence of Follistatin-related protein 3 (Homo sapiens) (O95633 whole entry, looked up): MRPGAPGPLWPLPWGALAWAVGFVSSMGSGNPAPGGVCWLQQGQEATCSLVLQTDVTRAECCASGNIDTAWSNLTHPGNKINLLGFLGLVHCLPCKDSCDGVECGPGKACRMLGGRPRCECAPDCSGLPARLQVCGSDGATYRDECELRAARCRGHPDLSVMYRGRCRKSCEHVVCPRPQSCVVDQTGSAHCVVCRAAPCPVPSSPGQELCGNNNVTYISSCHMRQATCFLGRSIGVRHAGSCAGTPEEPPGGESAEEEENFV
The target in test [9] is Dickkopf-related protein 1 (Homo sapiens) (UniProt O94907). In words: small molecules binding DKK1 protein – biochemical, small-molecule microarray, 635 nm fluorescence scan, primary screen (AID 1106).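 Also: score merges emission near 667 nm with signal to noise over three replicate slides.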 The note with it: higher = more signal.
Sequence of Dickkopf-related protein 1 (Homo sapiens) (O94907 whole entry, looked up): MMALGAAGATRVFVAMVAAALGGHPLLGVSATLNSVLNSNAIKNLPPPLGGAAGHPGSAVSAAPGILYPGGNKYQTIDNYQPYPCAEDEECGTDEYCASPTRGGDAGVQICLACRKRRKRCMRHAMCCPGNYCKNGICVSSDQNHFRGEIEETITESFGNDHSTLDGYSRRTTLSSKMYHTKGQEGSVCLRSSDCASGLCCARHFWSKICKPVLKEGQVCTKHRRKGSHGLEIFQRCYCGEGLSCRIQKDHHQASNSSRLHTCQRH
In test [10] the test system is Inhibin beta A chain (activin A). Description: small molecules binding activin A – biochemical, small-molecule microarray, 635 nm fluorescence scan, primary screen (AID 1107).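 Also: mouse activin A protein probed at 4.33 µg/mL on printed slides; score merges bound-protein fluorescence near 667 nm with spot signal-to-noise.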 The note with it: INHBA, higher = more signal.
The test system of test [11] is Human papillomavirus type 1a protein E7 (residues 44-93). In words: small molecules binding HPV E7 44-93 – biochemical, small-molecule microarray, residues 44-93, 635 nm fluorescence, primary screen (AID 1108).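 Also: E7 fragment applied at 1 µg/mL in TBST for 1 h at 4 C; score combines spot fluorescence with its signal to noise ratio.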 The note with it: fluorescence 635 nm, higher = more signal.
Test [12] can be described thus: hepatitis C replication reporter changes, two-sided – Huh7 cells, luciferase reporter, HCV replication inhibitor project, primary screen (AID 1109).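 Also: huh7 hepatoma cells harbouring a luciferase neomycin HCV replicon reporter; luciferase luminescence as measure of HCV replicon replication; test concentration not given here.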 The note with it: Huh7 HCV replicon luciferase reporter, 48 h; higher = more signal.
Test [13] has as its target Left-right determination factor 2 (Homo sapiens) (UniProt O00292). Description: small molecules binding LEFTY2 protein – biochemical, small-molecule microarray, 635 nm fluorescence scan, primary screen (AID 1110). The note with it: higher = more signal.
Test [14] deals with Calmodulin-1 (Homo sapiens) (UniProt P0DP23). Description: small molecules binding calmodulin-1 with EGTA – biochemical, small-molecule microarray, Cy5-labelled CALM1, profiling panel (AID 1111).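 Also: labelled calmodulin applied in Tris saline Tween buffer holding calcium plus EGTA and DTT.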 The note with it: Cy5-CALM1 binding fluorescence, higher = more signal.
The target is the same in test [15]. In words: small molecules binding Ca-loaded calmodulin-1 – biochemical, small-molecule microarray, Cy5-labelled CALM1, plus calcium, artefact control for SMM control-protein annotation, profiling panel (AID 1112).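 Also: score merges spot fluorescence with signal to noise from triplicate slides.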 The note with it: Cy5-CALM1 binding fluorescence, higher = more signal.
The nature of test [16]: probe aWnt5a binding to arrayed compounds – biochemical, biotinylated probe, 635/667 nm fluorescence, primary screen (AID 1113).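 Also: score merges 667 nm fluorescence intensity with signal-to-noise per printed feature.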 The note with it: small-molecule microarray, higher = more signal.
Test [17] is described as follows: probe aShh binding to arrayed compounds – biochemical, biotinylated probe, 635/667 nm fluorescence, primary screen (AID 1114).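 Also: probe is biotin-labelled aShh protein from a stem cell growth factor screen; measures binding of labelled protein to compounds printed on the slide; score merges feature fluorescence at 667 nm with signal-to-noise.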 The note with it: small-molecule microarray, higher = more signal.
A short description of test [18]: probe aNog binding to arrayed compounds – biochemical, biotinylated probe, 635/667 nm fluorescence, primary screen (AID 1115).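 Also: probe is biotinylated aNog protein used at 0.15 µg/mL for 1 h at 4 C; z-score combines 667 nm fluorescence of each spot with its signal to noise.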 The note with it: small-molecule microarray, higher = more signal.
Test [19] addresses Torsin-1A-interacting protein 1 (Homo sapiens) (UniProt Q5JTV8). In words: compound microarray binding of lysate hLAP1 – cell lysate, small-molecule microarray, COS7 lysate, 635/667 nm fluorescence, primary screen (AID 1116). The note with it: 635 nm fluorescence, higher = more signal.
The target of test [20] is Alpha-bungarotoxin (Bungarus multicinctus) (UniProt P60615). Description: compounds binding labelled alpha-BTX control protein – biochemical, small-molecule microarray, Alexa647 label, 635/667 nm fluorescence, artefact control for SMM control protein annotation, profiling panel (AID 1117). The note with it: alpha-BTX-A647 binding fluorescence, higher = more signal.
Sequence of Alpha-bungarotoxin (Bungarus multicinctus) (P60615 whole entry, looked up): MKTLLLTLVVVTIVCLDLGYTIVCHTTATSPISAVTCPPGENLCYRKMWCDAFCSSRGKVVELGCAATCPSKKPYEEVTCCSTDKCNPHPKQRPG

Each structure is given as a SMILES string. Active and inactive are the calls of the source.

Sequence of Torsin-1A-interacting protein 1 (Homo sapiens) (Q5JTV8 whole entry, looked up): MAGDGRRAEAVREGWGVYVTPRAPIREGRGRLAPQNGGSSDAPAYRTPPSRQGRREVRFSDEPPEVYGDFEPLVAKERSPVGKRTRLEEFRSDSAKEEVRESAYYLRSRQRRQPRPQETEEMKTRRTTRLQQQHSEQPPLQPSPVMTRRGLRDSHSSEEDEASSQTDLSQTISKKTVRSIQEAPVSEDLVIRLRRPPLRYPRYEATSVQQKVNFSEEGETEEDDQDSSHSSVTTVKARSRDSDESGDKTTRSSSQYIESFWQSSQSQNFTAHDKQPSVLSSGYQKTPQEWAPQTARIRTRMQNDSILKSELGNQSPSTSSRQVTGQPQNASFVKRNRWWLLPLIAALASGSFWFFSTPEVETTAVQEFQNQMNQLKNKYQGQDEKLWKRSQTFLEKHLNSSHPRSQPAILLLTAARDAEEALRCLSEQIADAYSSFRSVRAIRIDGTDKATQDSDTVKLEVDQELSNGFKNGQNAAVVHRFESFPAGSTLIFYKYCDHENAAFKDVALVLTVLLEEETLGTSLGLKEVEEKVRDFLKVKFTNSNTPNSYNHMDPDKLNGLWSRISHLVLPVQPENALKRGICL
Sequence of Left-right determination factor 2 (Homo sapiens) (O00292 whole entry, looked up): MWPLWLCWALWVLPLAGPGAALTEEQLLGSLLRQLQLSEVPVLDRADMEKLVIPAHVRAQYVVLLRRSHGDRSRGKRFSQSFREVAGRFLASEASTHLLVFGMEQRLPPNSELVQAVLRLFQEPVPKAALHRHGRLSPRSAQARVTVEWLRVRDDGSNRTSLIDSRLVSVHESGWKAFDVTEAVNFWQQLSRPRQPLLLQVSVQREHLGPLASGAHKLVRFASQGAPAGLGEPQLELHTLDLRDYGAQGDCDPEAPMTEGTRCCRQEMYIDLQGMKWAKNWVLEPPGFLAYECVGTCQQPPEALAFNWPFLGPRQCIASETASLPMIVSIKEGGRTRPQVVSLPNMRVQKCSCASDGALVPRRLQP

Consider `C=CC[C@@]1(C(=O)NCCN2CCOCC2)N=C(c2ccc(OCCCO)cc2)O[C@@H]1c1ccccc1N=[N+]=[N-]`, for which the composite z-score in [1] was 0.241; in test [2], 1.09; in test [3], 1.03; in [5] it was 0.0038; in [6], -0.142; in test [7] it was 0.539. The composite z-score in test [8] is 0.255; in test [9], -0.0358; in test [10] it was 1.72; in test [11], 0.446; in test [13] it was 0.187; in test [14] it was 1.26. In addition, the composite z-score in test [15] is 0.581; in test [16] it was -0.1; in [17], -0.215; in [18], -0.0119; in [19], 1.76; in test [20] it was 0.841. The z-score was -0.656 (inactive) in test [4] and -1.23 in test [12].

With `COCC(=C=CC[C@@H](O)c1cccc(OCCO)c1)C[C@@H](O)c1ccccn1`, the composite z-score in [1] is 0.976; in test [2], -0.193; in test [3], -0.355; in [5], 0.751; in [6] it was 0.175; in test [7], 0.101. Besides, the composite z-score is 0.167 in test [8]; 0.307 in [9]; 0.565 in test [10]; -0.768 in test [11]; 0.493 in [13]; -0.301 in test [14]. Besides, the composite z-score in [15] is -0.0023; in [16], -0.0459; in test [17] it was -0.221; in test [18] it was -0.388; in test [19], 1.15; in [20] it was 0.216. Further, the results for the z-score in [4] and in test [12] were 0.758 (inactive) and 0.0065, respectively.

Turning to `CCCC[C@H]1OB(O)C[C@H]2C1=C(COC)Cn1c(=O)n(-c3ccccc3)c(=O)n12`, the composite z-score in test [1] was -0.0483; in [2] it was -0.383; in [3], -0.738; in [5], 0.516; in test [6] it was 0.302; in test [7], 0.54. The composite z-score in test [8] is 0.517; in test [9], 0.465; in test [10], 0.95; in test [11] it was 0.039; in test [13] it was 0.358; in test [14], -0.215. In addition, the composite z-score is -0.421 in test [15]; -0.0792 in test [16]; -0.0977 in test [17]; 0.445 in test [18]; 0.0892 in test [19]; 0.0547 in test [20]. In addition, the z-score was 0.271 (inactive) in test [4] and -0.673 in test [12].

In the case of `O=C1O[C@H](c2ccccc2)[C@H](c2ccccc2)N2[C@H]1[C@@H](C(=O)N1CCCCCCC1)[C@]1(C(=O)Nc3ccc(C#CCCO)cc31)[C@H]2c1ccccc1OCCO`, the composite z-score in test [1] was 2.26; in [2], 3.11; in test [3] it was 1.53; in test [5] it was 1.76; in [6], 1.5; in [7], 2. Further, the composite z-score is 1.79 in [8]; 2.76 in test [9]; 1.84 in test [10]; 1.62 in [11]; 1.91 in [13]; 3.03 in test [14]. The composite z-score in test [15] turned out to be 1.73; in test [16], 1.69; in [17], 3.01; in test [18], 2.38; in test [19], 5.84; in test [20], 4.84. For the same compound, the results for the z-score in [4] and in test [12] were -0.207 (inactive) and -1.53, respectively.

With `COc1cc2c(cc1OC)CN(C(=O)[C@H]1[C@@H]3C(=O)O[C@@H](c4ccccc4)[C@@H](c4ccccc4)N3[C@@H](c3ccc(O)cc3)[C@]13C(=O)Nc1ccccc13)CC2`, the composite z-score is 1.23 in test [1]; -0.0009 in test [2]; -0.123 in test [3]; 0.708 in test [5]; 0.691 in test [6]; -0.0502 in test [7]. The composite z-score in [8] is -0.276; in test [9], -0.198; in test [10] it was -0.188; in test [11], 1.46; in [13], 0.0835; in test [14] it was 0.92. Moreover, the composite z-score is 0.427 in test [15]; -0.166 in test [16]; -0.0289 in test [17]; 0.386 in test [18]; 1.01 in test [19]; 1.43 in test [20]. In addition, the z-score in test [4] is -0.0299 (inactive); in [12], -2.54.
